Assay results from PubChem BioAssay AID1220 (Sanford-Burnham Center for Chemical Genomics, 2008).
Screen size: about 190,000 compounds; about 1,300 (0.68%) were called active. The sample holds actives, similar compounds and a random draw of the others, so the mix is not that of the screen. Unmarked numbers belong to inactive results. Rule as the data show it: active = inhibition above about 50%; inactive = the rest.

What follows are compounds tested against Mannose-6-phosphate isomerase (Homo sapiens) (UniProt P34949) (assay: MPI inhibition at elevated mannose 6-phosphate – biochemical, fluorescence intensity, high mannose 6-phosphate, primary screen (AID 1220)). Settings: recombinant PMI enzyme, coupled fluorescence intensity; at 20 µM; active compounds read high.
Sequence of Mannose-6-phosphate isomerase (Homo sapiens) (P34949 whole entry, looked up): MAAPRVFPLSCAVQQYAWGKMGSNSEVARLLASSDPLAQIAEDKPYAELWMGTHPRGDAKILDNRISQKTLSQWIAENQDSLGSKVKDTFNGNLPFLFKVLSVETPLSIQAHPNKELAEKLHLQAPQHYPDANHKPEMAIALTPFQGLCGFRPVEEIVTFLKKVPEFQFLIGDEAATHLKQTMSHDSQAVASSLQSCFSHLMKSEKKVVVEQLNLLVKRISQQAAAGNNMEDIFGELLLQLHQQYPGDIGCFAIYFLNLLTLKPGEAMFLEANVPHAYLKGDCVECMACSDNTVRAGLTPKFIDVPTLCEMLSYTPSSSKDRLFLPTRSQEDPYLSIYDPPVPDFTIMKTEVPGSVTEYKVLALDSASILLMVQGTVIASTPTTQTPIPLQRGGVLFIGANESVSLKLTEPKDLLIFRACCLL
CC(C)C(=O)NC(c1cccs1)c1cc([N+](=O)[O-])c2cccnc2c1O (centres undefined) showed an inhibition of 46.5%. With Cc1nn(Cc2c(F)c(F)c(F)c(F)c2F)c(C)c1NC(=O)c1ccc(COc2cc(Cl)ccc2Cl)cc1 the inhibition was 0.7%. CC1OC(OCC2OC(Oc3c(-c4ccc(O)cc4)oc4cc(O)cc(O)c4c3=O)C(O)C(O)C2O)C(O)C(O)C1O (centres undefined) showed an inhibition of 16.6%. Work on Cc1ccc(-c2nnc(-c3ccccc3)c(-c3ccccc3)n2)cc1 yielded an inhibition of -0.5%. Work on O=C(Nc1ccccc1OC(F)F)c1ccccc1 yielded an inhibition of 9.2%. O=C(NNc1nc(-c2ccccc2)c2cc(Br)ccc2n1)c1ccc(S(=O)(=O)N2CCCCC2)cc1 showed an inhibition of -0.2%. With COc1ccc(C(=O)/C=C2\NCC3c4ccccc4CCN3C2=O)cc1 (centres undefined) the inhibition was -140%. CN1C(=O)C(Cl)(Cl)C(=O)c2ccccc21 was tested, and the inhibition was 68.4% (active). Cc1ccc(OCC(=O)NCc2ccco2)c([N+](=O)[O-])n1 showed an inhibition of 1.9%. CCN1C(c2ccccc2)=C(c2ccccc2)S/C1=C/C=C1\SC(=S)N(C)C1=O was tested, and the inhibition was 54.4% (active). Cn1c(=O)c2c(nc(N3CCCC3)n2CC(O)CO)n(C)c1=O (centres undefined) gave an inhibition of -12.4%. With COc1ccc(OC)c(NC(=O)NC2(C(F)(F)F)Oc3ccccc3O2)c1 the inhibition was 58% (active). In the case of COc1cc(C2C(C#N)=C(C)NC3=C2C(=O)CC(C)(C)C3)cc(OC)c1O (centres undefined), the inhibition is reported as 66.5% (active). For CCOC(=O)N1CCN(c2cc(N(C)CCO)c([N+](=O)[O-])c3nonc23)CC1, the inhibition was 55.5% (active). With C=CCNC(=S)Nc1cccc(N)c1 the inhibition was 57.6% (active). COC(=O)CSc1cc(C)nc2ccc(OC)cc12 showed an inhibition of 7.7%. In the case of N#CC(C#N)=C1C=C2C=C(N3CCCCC3)CCC2CC1 (centres undefined), the inhibition is reported as 58.7% (active). In the case of Cc1nc(-c2ccc(C(=O)Nc3ccccc3F)cc2)cs1, the inhibition is reported as -3.7%. Compound COc1ccc2c(c1)CC/C(=C\c1ccc(OC)c(Cn3cccn3)c1)C2=O has an inhibition of 21.7%. In the case of Oc1ccccc1CNc1cccc2cccnc12, the inhibition is reported as 45.3%. CCOC(=O)N1CCN(S(=O)(=O)c2ccc(C(=O)Nc3ccc4c(c3)C(=O)NC4=O)cc2)CC1 gave an inhibition of 14.7%. In the case of CCn1cc(S(=O)(=O)CC(=O)Nc2ccc3c(c2)OCCO3)c2ccccc21, the inhibition is reported as 53.3% (active). CCOC(=O)C1CCCN(C(=O)c2ccc(C)cc2O)C1 (centres undefined) showed an inhibition of 1.2%. With COc1cc2c(cc1OC)CN(Cc1cc(OC)c(O)c(OC)c1)CC2 the inhibition was 69.5% (active). CCCN1C(=O)/C(=C\C=C2\N(CC)c3ccccc3C2(C)C)SC1=S showed an inhibition of 18.5%. For Cc1ccc(S(=O)(=O)/N=C2/C=C(Sc3ncn[nH]3)C(=O)c3ccccc32)c(C)c1, the inhibition was 92.7% (active). Cn1cccc1C(=O)C(=O)Nc1ccc(Cl)cc1 was tested, and the inhibition was -0.1%. For CCOC(=O)c1sc(NC(=S)NC(=O)c2ccccc2Cl)c(C(=O)OCC)c1C, the inhibition was 5.4%. For CCN(Cc1ccccc1)C(=O)CSc1nc(C)cc(C)c1C#N, the inhibition was 5.3%. COc1ccc(NC(=O)c2ccc(NC(=O)C(C)C)cc2)c([N+](=O)[O-])c1 showed an inhibition of 1.6%. In the case of COc1ccc2ccccc2c1C1CC(=O)N2CN(C)CSC2=C1C#N (centres undefined), the inhibition is reported as 68.7% (active). For CCOC(=O)c1c(C)c(C(=O)NCc2ccccn2)c(C)n1CC, the inhibition was 12.2%. In the case of CC1Cc2cc(/C(O)=C3/C(=O)C(=O)N(CCCn4ccnc4)C3c3cccnc3)ccc2O1 (centres undefined), the inhibition is reported as 3.7%. O=C1CCC2=C(CCCC2=O)N1 gave an inhibition of 0.9%. Cc1ccc([C@H]2C(C#N)=C(N)Oc3cc(C)oc(=O)c32)o1 showed an inhibition of -11.4%. Nc1ccc2oc(C3CCCCC3)nc2c1 was tested, and the inhibition was 64% (active). Compound O=C(Nc1cccn2ncnc12)C(F)(F)F has an inhibition of -1.2%. With O=C1CC(c2ccc(F)cc2)CC2=C1C=Nc1ccccc1N2 (centres undefined) the inhibition was -4.8%. Cc1c(C)c2ccc(OS(C)(=O)=O)c(C)c2oc1=O gave an inhibition of -10.6%. C#CCNC(=O)C1CCN(c2ccc(S(=O)(=O)N3CCOCC3)cc2Cl)CC1 gave an inhibition of -1.4%. COc1cc(C=Nc2cccc(C)c2)c(O)c([N+](=O)[O-])c1 gave an inhibition of 34%. CC1CCN(C2(O)C(=O)Nc3ccc(Br)cc32)CC1 (centres undefined) showed an inhibition of -1.3%. For Cc1nn2c(c1-c1ccc(Cl)cc1)N=C(c1ccco1)CC2c1ccccc1 (centres undefined), the inhibition was 0.1%. In the case of C/C(=N\NC(=O)c1nn(C)c(C)c1Br)c1ccc(NC(=O)c2ccccc2F)cc1, the inhibition is reported as 10.7%. CC1CCN(S(=O)(=O)c2ccc(C(=O)OCc3ccc4c(c3)OCO4)cc2)CC1 showed an inhibition of -5.5%. N#CCSc1nnc(C2CCCCC2)n1-c1ccccc1 was tested, and the inhibition was 11.9%. For CC1CCCN(c2cc(N(C)CCO)c([N+](=O)[O-])c3nonc23)C1 (centres undefined), the inhibition was 18%. Work on CCc1ccccc1N1CC23C=CC(O2)C(C(=O)OCC(C)C)C3C1=O (centres undefined) yielded an inhibition of 7.8%. Work on CC1(C)CC(=O)C2=C(C1)OC(N)=C(C#N)C2c1ccccc1[N+](=O)[O-] (centres undefined) yielded an inhibition of 47.5%. For COc1ccc(CCNC(=O)CS(=O)(=O)c2cn(CC(=O)N3CCCC3)c3ccccc23)cc1OC, the inhibition was 46.9%. With COc1ccccc1-n1cnnc1SCC(=O)NCC1CCCO1 (centres undefined) the inhibition was -9.1%. COc1cc2c(cc1OC)C1=C(C#N)CN(C3CCCCC3)CN1CC2 was tested, and the inhibition was 32.8%. Work on Cc1ccc(NC(=O)CCNC(=O)c2ccco2)cc1F yielded an inhibition of -1.2%. S=C(Nc1ccc(Cl)cc1)Nc1cccc2cnccc12 showed an inhibition of 12.2%. In the case of Cc1ccc2c(Cl)cc(Cl)c(OCC(=O)O)c2n1, the inhibition is reported as 9.9%. For CC1=C(n2nnc([N+](=O)[O-])n2)C(c2cccnc2)C(C#N)=C(N)O1 (centres undefined), the inhibition was 59.9% (active). In the case of COc1ccc(-n2ccnc2SCC(=O)NCc2ccco2)c(OC)c1, the inhibition is reported as 5.5%. In the case of Cc1sc2nc3c(C(=O)N4CCCC4)cc(C(=O)c4ccccc4O)cn3c(=O)c2c1C, the inhibition is reported as 7.7%. CSc1ccccc1NC(=O)CCn1c(=O)sc2ccccc21 was tested, and the inhibition was -0.9%.
